# Measurements taken from article PMC7862700, “An all-to-all approach to the identification of sequence-specific readers for epigenetic DNA modifications on cytosine”.
# Tests used:
# Assay in all cases: DAPPL (digital affinity profiling via proximity ligation, sequencing); 10 mM Tris-HCl pH 7.5, 50 mM NaCl, 1 mM DTT, 4% glycerol, room temperature, 30 min; GST-TFs on glutathione beads, 16-mer random dsDNA library, 0.1% formaldehyde crosslink after washing; high values mean tight binding
# FLI1 = biological target: T1, FLI1 (Homo sapiens, UniProt Q01543 1-452); settings: protein: recombinant; tags: N-terminal GST; dsDNA, one strand shown
# T1 sequence: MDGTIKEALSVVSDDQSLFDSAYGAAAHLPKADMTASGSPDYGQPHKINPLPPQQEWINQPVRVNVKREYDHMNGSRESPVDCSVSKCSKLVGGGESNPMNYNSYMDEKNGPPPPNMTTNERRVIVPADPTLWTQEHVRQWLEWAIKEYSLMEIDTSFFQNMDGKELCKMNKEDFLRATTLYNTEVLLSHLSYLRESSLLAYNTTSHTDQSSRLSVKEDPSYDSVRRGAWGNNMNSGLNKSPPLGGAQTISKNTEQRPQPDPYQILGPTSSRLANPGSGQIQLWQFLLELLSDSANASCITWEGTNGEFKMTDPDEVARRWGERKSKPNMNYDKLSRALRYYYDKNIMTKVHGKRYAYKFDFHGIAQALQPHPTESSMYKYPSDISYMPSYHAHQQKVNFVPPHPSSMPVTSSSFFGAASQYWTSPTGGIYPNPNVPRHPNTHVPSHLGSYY
# Procedure, shortened: (§1)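 GST fusions of human transcription factors were expressed in yeast and captured with glutathione beads. Once given DNA barcodes and pooled alongside a tag-only sample, they were incubated for 30 min at room temperature with 200 nmole of a random double-stranded 16-mer DNA library in Tris/NaCl/DTT/glycerol buffer, then washed, crosslinked (0.1% formaldehyde), proximity-ligated, PCR-amplified and sequenced on an Illumina NextSeq500. The binding signal of each hexamer is its read frequency for a factor divided by its frequency for the tag-only sample.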
# ELK1 = biological target: T2, ELK1 (Homo sapiens, UniProt P19419 1-428); settings: protein: recombinant; tags: N-terminal GST; dsDNA, one strand shown
# T2 sequence: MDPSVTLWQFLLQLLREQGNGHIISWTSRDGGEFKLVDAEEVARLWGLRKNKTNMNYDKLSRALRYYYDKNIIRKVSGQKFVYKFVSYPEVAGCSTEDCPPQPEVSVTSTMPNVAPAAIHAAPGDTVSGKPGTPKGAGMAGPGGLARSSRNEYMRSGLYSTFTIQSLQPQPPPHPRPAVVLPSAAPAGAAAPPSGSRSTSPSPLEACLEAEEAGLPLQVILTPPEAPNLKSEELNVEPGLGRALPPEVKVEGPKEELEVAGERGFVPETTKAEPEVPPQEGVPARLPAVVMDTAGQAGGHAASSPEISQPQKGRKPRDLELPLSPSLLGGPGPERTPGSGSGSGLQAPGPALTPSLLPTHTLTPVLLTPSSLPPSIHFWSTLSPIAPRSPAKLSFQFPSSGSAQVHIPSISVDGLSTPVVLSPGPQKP
# Procedure, shortened: as §1
# GABPA = biological target: T3, GABPA (Homo sapiens, UniProt Q06546 1-454); settings: protein: recombinant; tags: N-terminal GST; dsDNA, one strand shown
# T3 sequence: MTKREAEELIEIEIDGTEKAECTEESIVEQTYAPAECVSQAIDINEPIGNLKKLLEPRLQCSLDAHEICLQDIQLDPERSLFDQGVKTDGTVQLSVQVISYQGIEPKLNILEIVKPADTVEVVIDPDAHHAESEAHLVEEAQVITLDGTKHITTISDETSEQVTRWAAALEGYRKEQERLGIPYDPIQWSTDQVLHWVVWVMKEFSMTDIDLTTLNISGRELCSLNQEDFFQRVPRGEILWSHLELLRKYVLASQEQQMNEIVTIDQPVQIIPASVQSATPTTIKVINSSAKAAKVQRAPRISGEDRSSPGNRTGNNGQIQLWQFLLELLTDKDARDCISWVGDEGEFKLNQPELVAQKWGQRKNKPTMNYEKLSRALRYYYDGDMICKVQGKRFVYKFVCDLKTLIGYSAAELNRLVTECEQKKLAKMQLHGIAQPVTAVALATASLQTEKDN
# Procedure, shortened: as §1
# ERG = biological target: T4, ERG (Homo sapiens, UniProt P11308 1-479); settings: protein: recombinant; tags: N-terminal GST; dsDNA, one strand shown
# T4 sequence: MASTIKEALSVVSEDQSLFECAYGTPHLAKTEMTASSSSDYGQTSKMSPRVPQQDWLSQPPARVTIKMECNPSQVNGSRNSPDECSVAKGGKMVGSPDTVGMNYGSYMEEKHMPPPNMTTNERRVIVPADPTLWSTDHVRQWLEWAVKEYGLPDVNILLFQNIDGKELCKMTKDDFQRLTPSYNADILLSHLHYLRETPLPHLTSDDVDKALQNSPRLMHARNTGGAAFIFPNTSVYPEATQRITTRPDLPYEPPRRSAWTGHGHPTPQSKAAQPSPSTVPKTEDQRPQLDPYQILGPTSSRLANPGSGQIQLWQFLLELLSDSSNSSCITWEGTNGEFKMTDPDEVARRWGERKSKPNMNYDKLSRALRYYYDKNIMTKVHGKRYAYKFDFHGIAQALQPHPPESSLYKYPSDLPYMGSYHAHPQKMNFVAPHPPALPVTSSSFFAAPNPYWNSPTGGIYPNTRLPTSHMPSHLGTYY
# Procedure, shortened: as §1
# ELF1 = ELF1 (Homo sapiens, UniProt P32519 1-619); settings: protein: recombinant; tags: N-terminal GST; dsDNA, one strand shown
# Procedure, shortened: as §1
# EHF = biological target: T5, EHF (Homo sapiens, UniProt Q9NZC4 1-300); settings: protein: recombinant; tags: N-terminal GST; dsDNA, one strand shown
# T5 sequence: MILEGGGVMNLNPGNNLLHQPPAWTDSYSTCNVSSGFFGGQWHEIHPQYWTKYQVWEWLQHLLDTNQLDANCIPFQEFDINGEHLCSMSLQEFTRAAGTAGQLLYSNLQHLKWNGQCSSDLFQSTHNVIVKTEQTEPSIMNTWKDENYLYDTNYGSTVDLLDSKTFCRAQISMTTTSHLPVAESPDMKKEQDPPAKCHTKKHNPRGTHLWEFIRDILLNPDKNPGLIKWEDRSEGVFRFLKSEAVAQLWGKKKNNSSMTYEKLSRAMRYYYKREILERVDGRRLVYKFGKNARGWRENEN
# Procedure, shortened: as §1
# SPI1 = SPI1 (Homo sapiens, UniProt P17947 1-270); settings: protein: recombinant; tags: N-terminal GST; dsDNA, one strand shown
# Procedure, shortened: as §1
# SPIB = SPIB (Homo sapiens, UniProt Q01892 1-262); settings: protein: recombinant; tags: N-terminal GST; dsDNA, one strand shown
# Procedure, shortened: as §1
# ELK3 = biological target: T6, ELK3 (Homo sapiens, UniProt P41970 1-407); settings: protein: recombinant; tags: N-terminal GST; dsDNA, one strand shown
# T6 sequence: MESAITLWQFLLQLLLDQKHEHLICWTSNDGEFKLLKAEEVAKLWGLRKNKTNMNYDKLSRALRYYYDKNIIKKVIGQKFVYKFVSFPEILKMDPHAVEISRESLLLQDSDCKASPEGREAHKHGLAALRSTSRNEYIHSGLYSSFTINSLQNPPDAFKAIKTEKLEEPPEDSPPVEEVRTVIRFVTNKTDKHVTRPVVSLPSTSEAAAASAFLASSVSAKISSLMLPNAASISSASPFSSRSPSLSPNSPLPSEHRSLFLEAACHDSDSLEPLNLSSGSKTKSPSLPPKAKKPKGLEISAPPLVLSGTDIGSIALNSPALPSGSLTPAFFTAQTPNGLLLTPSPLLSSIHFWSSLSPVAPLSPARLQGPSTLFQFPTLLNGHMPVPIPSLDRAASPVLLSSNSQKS
# Procedure, shortened: as §1
# FEV = biological target: T7, FEV (Homo sapiens, UniProt Q99581 1-238); settings: protein: recombinant; tags: N-terminal GST; dsDNA, one strand shown
# T7 sequence: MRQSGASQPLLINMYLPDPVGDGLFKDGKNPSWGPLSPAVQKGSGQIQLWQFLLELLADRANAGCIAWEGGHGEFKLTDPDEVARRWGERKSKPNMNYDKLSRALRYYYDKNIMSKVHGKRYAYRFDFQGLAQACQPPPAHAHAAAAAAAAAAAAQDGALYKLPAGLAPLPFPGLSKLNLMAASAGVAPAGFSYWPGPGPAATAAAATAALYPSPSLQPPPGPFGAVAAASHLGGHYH
# Procedure, shortened: as §1
# ETV5 = ETV5 (Homo sapiens, UniProt P41161 1-510); settings: protein: recombinant; tags: N-terminal GST; dsDNA, one strand shown
# Procedure, shortened: as §1
# HSF1 = HSF1 (Homo sapiens, UniProt Q00613 1-529); settings: protein: recombinant; tags: N-terminal GST; chain copies: 3; dsDNA, one strand shown
# Procedure, shortened: as §1
# SPIC = biological target: T8, SPIC (Homo sapiens, UniProt Q8N5J4 1-248); settings: protein: recombinant; tags: N-terminal GST; dsDNA, one strand shown
# T8 sequence: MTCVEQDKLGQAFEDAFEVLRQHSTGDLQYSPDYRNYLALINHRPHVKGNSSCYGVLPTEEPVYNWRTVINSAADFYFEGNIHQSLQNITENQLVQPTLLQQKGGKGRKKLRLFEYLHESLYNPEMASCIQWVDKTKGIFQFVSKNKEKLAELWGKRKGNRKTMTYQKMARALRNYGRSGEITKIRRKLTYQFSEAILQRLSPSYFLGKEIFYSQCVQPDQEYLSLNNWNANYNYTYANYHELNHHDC
# Procedure, shortened: as §1
# ELF4 = ELF4 (Homo sapiens, UniProt Q99607 1-663); settings: protein: recombinant; tags: N-terminal GST; dsDNA, one strand shown
# Procedure, shortened: as §1
# ELK4 = biological target: T9, ELK4 (Homo sapiens, UniProt P28324-2 1-405); settings: protein: recombinant; tags: N-terminal GST; dsDNA, one strand shown
# T9 sequence: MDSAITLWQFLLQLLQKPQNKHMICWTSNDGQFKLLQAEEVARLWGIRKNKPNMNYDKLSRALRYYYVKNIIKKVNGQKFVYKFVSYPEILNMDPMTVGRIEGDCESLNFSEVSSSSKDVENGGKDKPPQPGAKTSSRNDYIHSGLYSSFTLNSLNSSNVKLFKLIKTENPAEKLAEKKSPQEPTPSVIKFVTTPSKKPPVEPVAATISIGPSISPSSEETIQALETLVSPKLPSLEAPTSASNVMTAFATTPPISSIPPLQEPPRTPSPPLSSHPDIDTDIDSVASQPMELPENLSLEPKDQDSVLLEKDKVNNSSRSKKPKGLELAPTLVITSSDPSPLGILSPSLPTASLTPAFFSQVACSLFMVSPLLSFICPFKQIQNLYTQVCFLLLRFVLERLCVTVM
# Procedure, shortened: as §1
# ETV2 = biological target: T10, ETV2 (Homo sapiens, UniProt O00321 1-342); settings: protein: recombinant; tags: N-terminal GST; dsDNA, one strand shown
# T10 sequence: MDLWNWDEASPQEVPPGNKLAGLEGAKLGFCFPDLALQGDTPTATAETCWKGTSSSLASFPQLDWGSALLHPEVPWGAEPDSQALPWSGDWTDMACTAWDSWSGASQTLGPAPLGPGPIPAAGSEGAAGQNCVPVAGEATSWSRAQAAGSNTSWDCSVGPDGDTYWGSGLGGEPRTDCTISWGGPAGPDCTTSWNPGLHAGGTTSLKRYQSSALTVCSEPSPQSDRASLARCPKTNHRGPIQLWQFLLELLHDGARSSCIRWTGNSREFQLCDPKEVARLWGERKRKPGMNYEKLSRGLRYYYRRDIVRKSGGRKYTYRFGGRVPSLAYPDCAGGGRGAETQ
# Procedure, shortened: as §1
# ELF3 = biological target: T11, ELF3 (Homo sapiens, UniProt P78545 1-371); settings: protein: recombinant; tags: N-terminal GST; dsDNA, one strand shown
# T11 sequence: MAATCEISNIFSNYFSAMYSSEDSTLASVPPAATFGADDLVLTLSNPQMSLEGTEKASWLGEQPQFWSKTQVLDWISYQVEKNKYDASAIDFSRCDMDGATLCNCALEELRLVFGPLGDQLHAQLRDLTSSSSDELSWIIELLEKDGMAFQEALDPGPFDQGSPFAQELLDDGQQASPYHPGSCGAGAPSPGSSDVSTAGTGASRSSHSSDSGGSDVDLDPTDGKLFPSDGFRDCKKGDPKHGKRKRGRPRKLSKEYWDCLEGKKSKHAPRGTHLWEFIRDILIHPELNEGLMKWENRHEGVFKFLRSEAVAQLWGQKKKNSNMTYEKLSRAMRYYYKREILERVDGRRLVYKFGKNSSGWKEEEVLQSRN
# Procedure, shortened: as §1
# CRX = CRX (Homo sapiens, UniProt O43186 1-299); settings: protein: recombinant; tags: N-terminal GST; dsDNA, one strand shown
# Procedure, shortened: as §1
# ETV1 = ETV1 (Homo sapiens, UniProt P50549 1-477); settings: protein: recombinant; tags: N-terminal GST; dsDNA, one strand shown
# Procedure, shortened: as §1
# ELF1, sequence (P32519 whole entry): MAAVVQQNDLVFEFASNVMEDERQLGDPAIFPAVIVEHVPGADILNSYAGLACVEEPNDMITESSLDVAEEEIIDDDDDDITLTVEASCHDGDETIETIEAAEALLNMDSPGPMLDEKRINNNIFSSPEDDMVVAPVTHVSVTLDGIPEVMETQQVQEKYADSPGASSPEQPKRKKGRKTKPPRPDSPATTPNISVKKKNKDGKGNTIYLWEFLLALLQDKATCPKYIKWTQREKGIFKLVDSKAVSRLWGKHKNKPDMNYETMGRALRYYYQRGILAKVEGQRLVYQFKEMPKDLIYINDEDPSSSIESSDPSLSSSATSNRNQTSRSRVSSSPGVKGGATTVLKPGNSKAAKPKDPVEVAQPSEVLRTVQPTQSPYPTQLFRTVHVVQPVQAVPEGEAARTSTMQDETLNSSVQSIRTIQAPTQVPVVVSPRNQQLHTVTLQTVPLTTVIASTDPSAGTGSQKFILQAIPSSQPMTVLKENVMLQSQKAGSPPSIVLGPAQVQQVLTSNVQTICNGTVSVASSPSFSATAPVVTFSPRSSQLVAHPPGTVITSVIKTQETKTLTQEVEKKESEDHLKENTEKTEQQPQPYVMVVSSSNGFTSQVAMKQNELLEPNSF
# ELF4, sequence (Q99607 whole entry): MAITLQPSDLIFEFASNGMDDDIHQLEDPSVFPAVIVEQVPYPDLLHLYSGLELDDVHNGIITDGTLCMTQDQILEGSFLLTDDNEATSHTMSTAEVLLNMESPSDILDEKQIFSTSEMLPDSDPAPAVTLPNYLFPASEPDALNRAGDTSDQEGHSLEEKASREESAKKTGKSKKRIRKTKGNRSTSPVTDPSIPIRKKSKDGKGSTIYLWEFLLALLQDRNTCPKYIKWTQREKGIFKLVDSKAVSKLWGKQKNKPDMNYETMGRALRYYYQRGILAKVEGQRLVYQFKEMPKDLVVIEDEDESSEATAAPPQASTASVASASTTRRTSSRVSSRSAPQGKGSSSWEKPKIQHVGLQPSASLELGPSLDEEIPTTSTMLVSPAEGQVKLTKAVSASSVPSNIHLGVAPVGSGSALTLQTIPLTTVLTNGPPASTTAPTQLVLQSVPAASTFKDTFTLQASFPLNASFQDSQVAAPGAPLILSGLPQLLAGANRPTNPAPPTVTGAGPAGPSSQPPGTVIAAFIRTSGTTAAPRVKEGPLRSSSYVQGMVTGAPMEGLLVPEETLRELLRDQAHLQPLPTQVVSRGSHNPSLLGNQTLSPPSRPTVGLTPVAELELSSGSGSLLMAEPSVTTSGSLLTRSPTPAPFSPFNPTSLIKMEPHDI
# ETV5, sequence (P41161 whole entry): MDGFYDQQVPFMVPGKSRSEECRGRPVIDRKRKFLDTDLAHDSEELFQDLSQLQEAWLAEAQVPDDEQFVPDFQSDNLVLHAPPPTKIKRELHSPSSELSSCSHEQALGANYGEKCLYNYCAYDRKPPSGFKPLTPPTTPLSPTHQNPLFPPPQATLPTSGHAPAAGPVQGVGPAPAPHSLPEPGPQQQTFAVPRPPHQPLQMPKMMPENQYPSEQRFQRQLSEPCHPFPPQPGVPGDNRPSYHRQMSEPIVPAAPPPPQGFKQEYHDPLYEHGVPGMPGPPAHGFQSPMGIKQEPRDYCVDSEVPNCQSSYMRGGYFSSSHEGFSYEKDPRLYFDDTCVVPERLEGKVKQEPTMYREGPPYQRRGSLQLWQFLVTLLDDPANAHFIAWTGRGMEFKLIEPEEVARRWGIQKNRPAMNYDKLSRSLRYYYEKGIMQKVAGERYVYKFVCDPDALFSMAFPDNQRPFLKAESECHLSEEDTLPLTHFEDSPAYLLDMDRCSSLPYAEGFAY
# ETV1, sequence (P50549 whole entry): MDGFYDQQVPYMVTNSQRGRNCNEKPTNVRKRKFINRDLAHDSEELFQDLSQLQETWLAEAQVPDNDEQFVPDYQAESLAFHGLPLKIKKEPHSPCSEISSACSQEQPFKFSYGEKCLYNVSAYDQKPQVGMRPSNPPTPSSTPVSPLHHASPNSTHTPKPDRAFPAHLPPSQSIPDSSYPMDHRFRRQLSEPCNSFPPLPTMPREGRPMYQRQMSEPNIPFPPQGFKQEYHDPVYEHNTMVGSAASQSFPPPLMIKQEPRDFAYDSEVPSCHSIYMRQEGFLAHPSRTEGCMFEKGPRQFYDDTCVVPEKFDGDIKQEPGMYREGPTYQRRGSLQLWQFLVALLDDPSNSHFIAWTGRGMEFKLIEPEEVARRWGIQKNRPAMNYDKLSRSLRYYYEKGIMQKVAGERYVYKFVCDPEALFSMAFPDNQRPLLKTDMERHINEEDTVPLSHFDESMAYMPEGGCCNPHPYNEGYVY
# HSF1, sequence (Q00613 whole entry): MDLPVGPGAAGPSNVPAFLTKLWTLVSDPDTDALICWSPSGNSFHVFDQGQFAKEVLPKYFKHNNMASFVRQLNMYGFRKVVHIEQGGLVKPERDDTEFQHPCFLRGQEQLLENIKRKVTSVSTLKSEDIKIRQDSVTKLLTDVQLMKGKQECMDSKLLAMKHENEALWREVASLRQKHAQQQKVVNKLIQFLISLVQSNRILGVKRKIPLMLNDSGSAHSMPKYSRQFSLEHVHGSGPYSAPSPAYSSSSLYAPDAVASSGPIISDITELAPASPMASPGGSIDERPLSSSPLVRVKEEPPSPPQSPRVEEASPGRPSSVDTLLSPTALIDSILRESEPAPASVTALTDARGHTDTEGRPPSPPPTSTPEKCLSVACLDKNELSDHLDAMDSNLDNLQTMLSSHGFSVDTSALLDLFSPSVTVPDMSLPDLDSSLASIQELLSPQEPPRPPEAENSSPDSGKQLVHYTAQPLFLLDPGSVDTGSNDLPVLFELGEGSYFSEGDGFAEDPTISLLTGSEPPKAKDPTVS
# CRX, sequence (O43186 whole entry): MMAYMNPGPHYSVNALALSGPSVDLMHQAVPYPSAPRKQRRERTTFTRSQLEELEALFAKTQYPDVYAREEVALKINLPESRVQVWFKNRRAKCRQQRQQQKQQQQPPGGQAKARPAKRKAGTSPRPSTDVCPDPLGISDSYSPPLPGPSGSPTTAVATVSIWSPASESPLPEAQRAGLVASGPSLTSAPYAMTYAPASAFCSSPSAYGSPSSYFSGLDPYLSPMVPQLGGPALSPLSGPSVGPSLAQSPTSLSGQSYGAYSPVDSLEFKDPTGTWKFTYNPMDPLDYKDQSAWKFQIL
# SPIB, sequence (Q01892 whole entry): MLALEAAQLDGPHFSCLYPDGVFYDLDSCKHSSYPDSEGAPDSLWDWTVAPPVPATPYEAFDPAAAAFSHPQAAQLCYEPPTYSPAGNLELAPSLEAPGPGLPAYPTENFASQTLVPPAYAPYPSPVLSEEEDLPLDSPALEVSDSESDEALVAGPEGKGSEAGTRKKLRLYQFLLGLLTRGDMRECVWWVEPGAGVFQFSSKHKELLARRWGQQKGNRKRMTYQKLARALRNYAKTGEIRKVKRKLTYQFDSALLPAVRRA
sequence,measurement,setting,value
CAGGAT,binding signal,FLI1,"1.23 fold enrichment (6-mer frequency, TF over GST control)"
same,binding signal,ELK1,"1.16 fold enrichment (6-mer frequency, TF over GST control)"
same,binding signal,GABPA,"1.13 fold enrichment (6-mer frequency, TF over GST control)"
same,binding signal,ERG,"1.2 fold enrichment (6-mer frequency, TF over GST control)"
same,binding signal,ELF1,"1.14 fold enrichment (6-mer frequency, TF over GST control)"
same,binding signal,EHF,"1.19 fold enrichment (6-mer frequency, TF over GST control)"
same,binding signal,SPI1,"1.1 fold enrichment (6-mer frequency, TF over GST control)"
same,binding signal,SPIB,"1.29 fold enrichment (6-mer frequency, TF over GST control)"
same,binding signal,ELK3,"1.04 fold enrichment (6-mer frequency, TF over GST control)"
same,binding signal,FEV,"1.27 fold enrichment (6-mer frequency, TF over GST control)"
same,binding signal,ETV5,"1.19 fold enrichment (6-mer frequency, TF over GST control)"
same,binding signal,HSF1,"1.08 fold enrichment (6-mer frequency, TF over GST control)"
same,binding signal,SPIC,"1.04 fold enrichment (6-mer frequency, TF over GST control)"
same,binding signal,ELF4,"1.11 fold enrichment (6-mer frequency, TF over GST control)"
same,binding signal,ELK4,"1.23 fold enrichment (6-mer frequency, TF over GST control)"
same,binding signal,ETV2,"1.15 fold enrichment (6-mer frequency, TF over GST control)"
same,binding signal,ELF3,"1.12 fold enrichment (6-mer frequency, TF over GST control)"
same,binding signal,CRX,"1.35 fold enrichment (6-mer frequency, TF over GST control)"
same,binding signal,ETV1,"1.34 fold enrichment (6-mer frequency, TF over GST control)"
